Shown is part of a subset that was picked to be rich in hits.
Methyltransferases – Primary Screen for Target Class Profiling of Small Molecule Inhibitors of Methyltransferases; purified enzyme, MTase-Glo SAH luminescence; active compounds read low; calls only at 40 µM; 3.9% of 25,000 active; call rule not given here
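Each enzyme was assayed with SAM and its substrate. SAH formation detected by MTase-Glo luminescence; single-point 40 uM screen[…].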
* marks the source's active call; other numbers are inactive results; ! = a repeat was not active. % is scaled to controls: 0 for no effect and ±100 for the full control effect.

What do the screens show for `C=Cc1ccc(Cn2nc3n(CCc4ccccc4)c(=O)c4ccccc4n3c2=O)cc1`?
Methyltransferases: inactive

What do the screens show for `C=C1C(=O)O[C@@H]2C/C(C)=C\C(=O)/C=C(\C)[C@@H](OC(=O)/C(C)=C\C)[C@H](O)[C@@H]12`?
Methyltransferases: inactive

How did Cc1ccc(CNC(=O)c2ccc3c(=O)nc4c(-c5ccc(Cl)cc5)n[nH]n4c3c2)cc1 do in these assays?
Methyltransferases: inactive

What do the screens show for `Oc1ccc(CNc2ccccc2F)c2cccnc12`?
Methyltransferases: active

Results for COc1ccc(-c2cc3n(n2)CC(C)(C(=O)NCc2ccccc2)N(c2cc(OC)cc(OC)c2)C3=O)cc1 (stereo not drawn) ?
Methyltransferases: inactive

Results for CC(=O)Nc1c2n(c3ccc(F)cc13)CC(C)(C(=O)NC1CCCCC1)N(Cc1cccnc1)C2=O (stereo not drawn) ?
Methyltransferases: inactive

What do the screens show for `CC(=O)Nc1ccc(CN2CCC3(C2)C(=O)N(C)c2ccccc23)cc1` (stereo not drawn)?
Methyltransferases: inactive

What do the screens show for `Cc1ccc(CNC(=O)C2(C)Cn3cnc(C(=O)NCCc4ccccc4)c3C(=O)N2C2CC2)cc1` (stereo not drawn)?
Methyltransferases: inactive

Results for NC(=O)CCCSc1nc(N)nc(-c2c(Cl)cc3c4c(cccc24)COC3)n1 ?
Methyltransferases: inactive

How did C=Cc1ccc(CSc2nnc3n(CC(C)C)c(=O)c4ccccc4n23)cc1 do in these assays?
Methyltransferases: inactive

What do the screens show for `COc1cccc(CSc2nnc3n(CC(C)C)c(=O)c4ccccc4n23)c1`?
Methyltransferases: inactive

Results for O=c1cc(-c2ccc(O)c(O)c2)oc2cc(O)cc(O)c12 ?
Methyltransferases: inactive

Results for O=C(CCn1ccc2cc(S(=O)(=O)N3CCCCC3)ccc21)NCc1ccc(Cl)cc1 ?
Methyltransferases: inactive

Results for CC1(C)CC[C@]2(C(=O)O[C@@H]3O[C@H](CO)[C@@H](O)[C@H](O)[C@H]3O)CC[C@]3(C)C(=CCC4[C@@]5(C)C[C@H](O)[C@H](O[C@@H]6OC[C@@H](O)[C@H](O)[C@H]6O)[C@@](C)(CO)C5CC[C@]43C)C2C1 (stereo partly drawn) ?
Methyltransferases: inactive

Results for COc1ccc(NC(=O)N2CCCC(CN3CCC(C)CC3)CC2)cc1 (stereo not drawn) ?
Methyltransferases: inactive

Results for CN1CC2(CCN(C(=O)c3cccn3C)CC2)CC(c2ccccc2)C1=O (stereo not drawn) ?
Methyltransferases: inactive

What do the screens show for `COc1cccc(N2CCN(c3ccc4nnc(CCC(=O)NCCC(C)C)n4n3)CC2)c1`?
Methyltransferases: inactive

Results for COc1ccc(NC(=O)N2CCn3cccc3C2C)c(OC)c1 (stereo not drawn) ?
Methyltransferases: inactive

What do the screens show for `Clc1ccc(C2(c3ccc(-c4cn[nH]c4)cc3)CCNCC2)cc1`?
Methyltransferases: active

How did CC(C)NC(=O)c1ccc2c(=O)n(C3CC3)c3nn(CC(=O)Nc4cc(F)ccc4F)c(=O)n3c2c1 do in these assays?
Methyltransferases: inactive

Results for Cc1ccc(N2C(=O)c3cc4occc4n3CC2(C)C(=O)NC2CCCCC2C)cc1C (stereo not drawn) ?
Methyltransferases: inactive

What do the screens show for `CNCCN(C)Cc1cn[nH]c1-c1ccc(OC2CC(OCCC3CCOCC3)C2)cc1` (stereo not drawn)?
Methyltransferases: active

What do the screens show for `Cc1[nH]nc2ccc(-c3cncc(OC[C@@H](N)Cc4ccccc4)c3)cc12`?
Methyltransferases: active

How did CC(=O)Nc1c2n(c3ccc(F)cc13)CC(C)(C(=O)NCCC(C)C)N(CCC(C)C)C2=O (stereo not drawn) do in these assays?
Methyltransferases: inactive

How did CCOc1ccccc1CNC(=O)Cn1ccc2cc(S(=O)(=O)N3CCCCC3)ccc21 do in these assays?
Methyltransferases: inactive

How did COc1c2cc(c(O[C@@H]3O[C@H](CO)[C@@H](O)[C@H](O)[C@H]3O)c1OC)CCCCC(O)CCc1ccc(O)c-2c1 (stereo partly drawn) do in these assays?
Methyltransferases: active

How did Cc1ccc(CNC(=O)C2(C)Cn3nc(C(=O)NCCN(C)C)cc3C(=O)N2C)cc1 (stereo not drawn) do in these assays?
Methyltransferases: inactive

How did COc1ccc(-c2cc3n(n2)CC(C)(C(=O)NCc2ccccc2)N(c2cccc(SC)c2)C3=O)cc1 (stereo not drawn) do in these assays?
Methyltransferases: inactive

Results for CN1C(=O)c2cc(C(=O)NCCc3ccccc3Cl)nn2CC1(C)C(=O)NCc1ccccc1 (stereo not drawn) ?
Methyltransferases: inactive

How did CC(C)N(CCC(=O)c1ccc2ccccc2c1)Cc1ccccc1 do in these assays?
Methyltransferases: active!

What do the screens show for `CCCn1c(=O)c2ccc(C(=O)NC(C)C)cc2n2c(=O)n(Cc3cccc(F)c3)nc12`?
Methyltransferases: inactive

Results for CN1C(=O)c2cc(C(=O)NCc3ccccn3)nn2CC1(C)C(=O)NCc1ccc(F)cc1 (stereo not drawn) ?
Methyltransferases: inactive

What do the screens show for `Cc1ccc2nc(N)[nH]c(=O)c2c1Sc1ccncc1`?
Methyltransferases: active

Results for Cc1cccc(-c2nnn3c2nc(N2CCCC2)c2ccccc23)c1 ?
Methyltransferases: inactive

How did CC(C)OCCCn1c(=O)c2cc(Cl)ccc2n2c(SCc3cccc(Cl)c3)nnc12 do in these assays?
Methyltransferases: inactive

What do the screens show for `CCC(C(=O)N1CCC2(CCC(=O)N(Cc3ccccn3)C2)CC1)n1cccn1` (stereo not drawn)?
Methyltransferases: inactive

What do the screens show for `C[C@H]1[C@H](C)CC[C@]2(C(=O)O)CC[C@]3(C)C(=CC[C@@H]4[C@@]5(C)C[C@@H](O)[C@H](O)[C@@](C)(CO)[C@@H]5CC[C@]43C)[C@H]12`?
Methyltransferases: inactive

What do the screens show for `Cc1nc(Nc2n[nH]c3c2CN(C(=O)N[C@H](CN(C)C)c2ccccc2)C3(C)C)c2sccc2n1`?
Methyltransferases: active

Results for NC[C@@](O)(c1ccc(Cl)cc1)c1ccc(-c2cn[nH]c2)cc1 ?
Methyltransferases: active
